For 18 compounds, inhibition results are on record in PubChem BioAssay AID651710 (Broad Institute, 2012).

Molecules are shown by their SMILES. Screen size: about 360,000 compounds; about 1,600 (0.44%) were called active. The sample holds actives, similar compounds and a random draw of the others, so the mix is not that of the screen.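 How the source made its calls: active means every replicate showing at least 50% inhibition; inconclusive means mean inhibition at least 50% but not in every replicate; inactive means the rest.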

The assay deals with DNA repair protein RAD52 homolog (Homo sapiens) (UniProt P43351). In words: blockers of RAD52 strand annealing activity – biochemical, FRET, single point, set 2, primary screen (AID 651710). The settings on record: recombinant RAD52 DNA annealing, FRET fluorescence; at 18.7 µM; hits give high values.
Chain of DNA repair protein RAD52 homolog (Homo sapiens) (P43351 whole entry, looked up): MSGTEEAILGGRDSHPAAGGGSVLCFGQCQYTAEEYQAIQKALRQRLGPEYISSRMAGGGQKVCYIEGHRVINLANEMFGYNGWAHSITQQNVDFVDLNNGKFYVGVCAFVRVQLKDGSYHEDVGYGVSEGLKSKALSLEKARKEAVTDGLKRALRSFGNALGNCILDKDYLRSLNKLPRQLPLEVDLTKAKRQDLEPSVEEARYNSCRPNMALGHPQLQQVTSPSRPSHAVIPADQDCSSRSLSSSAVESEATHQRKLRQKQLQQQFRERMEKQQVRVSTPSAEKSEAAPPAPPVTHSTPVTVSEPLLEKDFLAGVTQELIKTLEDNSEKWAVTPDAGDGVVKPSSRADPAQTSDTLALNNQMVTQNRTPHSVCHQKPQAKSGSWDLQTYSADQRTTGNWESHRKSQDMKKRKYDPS
With `CC(=O)Nc1ccc(CNc2nc(NCCN(C)C)nc3cc(-c4ccccc4)sc23)cc1`, the inhibition is 98.5% (active).

In the case of `COc1ccc(-c2ccc([C@@H]3[C@@H](CO)N4CCCCN(C(=O)NC(C)C)C[C@H]34)cc2)cc1`, the inhibition was 0.301% (inactive).

Turning to `CCC(=O)Nc1ccc2c(c1)C(=O)N(C)[C@@H]1CC[C@@H](CC(=O)NCCc3ccccc3)O[C@H]1CO2`, the inhibition is -0.75% (inactive).

Turning to `CCN(CC)CCCNC(=O)c1cc2c(=O)[nH]c3ccc(C)cc3c2s1`, the inhibition was 54.3% (active).

For the compound `CN(C)C(=O)C[C@H]1CC[C@H](NC(=O)NC2CCCC2)[C@@H](CO)O1`, the inhibition was -3.59% (inactive).

For `COc1ccc(NC(=O)C2Cc3c(-c4cccc(NC(C)=O)c4)ccnc3O2)cc1OC` (stereo not drawn), the inhibition was -0.756% (inactive).

Consider `COc1ccc(CNC(=O)C[C@H]2C[C@H]3c4cc(NS(C)(=O)=O)ccc4O[C@H]3[C@@H](CO)O2)cc1`, for which the inhibition is 9.84% (inactive).

Turning to `CCCN(C)C[C@H]1Oc2cc(C#CC3CCCC3)ccc2S(=O)(=O)N([C@H](C)CO)C[C@@H]1C`, the inhibition is -63.3% (inactive).

Turning to `C[C@@H]1CN([C@@H](C)CO)S(=O)(=O)c2ccc(/C=C/c3ccccc3)cc2O[C@H]1CN(C)C(=O)C1CC1`, the inhibition was 14.6% (inactive).

`Cc1cc2oc3ccc(NCCC4CCCN4C)cc3c(=O)c2cc1C` (stereo not drawn): the inhibition is 60.4% (active).

As to `COc1cccc2sc(N(CCCN(C)C)C(=O)C(c3ccccc3)c3ccccc3)nc12`, the inhibition was 56.2% (active).

Consider `O=C(NCCCN1CCOCC1)c1cn(-c2ccccc2)nc1-c1ccc(F)cc1`, for which the inhibition was -2.27% (inactive).

Turning to `CCN1CCCC1CNC(=O)c1cc2cc(OC)c(OC)cc2[nH]1` (stereo not drawn), the inhibition is 2.51% (inactive).

`COCCNc1nc(Nc2ccccc2Cl)c2sc(-c3ccccc3)cc2n1`: the inhibition was -21.9% (inactive).

`COCC(=O)N(C)C[C@@H]1Oc2ncc(C#Cc3ccccc3OC)cc2C(=O)N([C@@H](C)CO)C[C@H]1C`: the inhibition was 0.963% (inactive).

In the case of `O=C(C1CCC1)N1C[C@@H]2N[C@H](C1)C2c1ccc(-c2cncnc2)cc1` (stereo partly drawn), the inhibition was 17.7% (inactive).

Turning to `CO[C@@H]1CN(C)C(=O)c2ccc(NC(=O)Nc3ccccc3)cc2OC[C@@H](C)N(C(=O)CN(C)C)C[C@H]1C`, the inhibition is 5.57% (inactive).

As for `Cc1cccc(NC(=S)NCc2ccc3[nH]c4c(c3c2)CCCC4)c1`, the inhibition is -21.7% (inactive).
